Here are results for 6 compounds from PubChem BioAssay (NCI).

Some test systems named below: HCT-15 colon; HT29 colon; SNB-75 CNS; SNB-19 CNS; U251 CNS; PC-3 prostate; SK-MEL-5 melanoma; UACC-62 melanoma; LOX IMVI melanoma; SK-MEL-28 melanoma; SK-MEL-2 melanoma; EKVX NSCLC; SN12C renal; UO-31 renal; TK-10 renal; ACHN renal; CAKI-1 renal; A498 renal; HL-60(TB) leukemia; CCRF-CEM leukemia.
Assay in all cases: NCI-60 one-dose screen, 48 h (100 = growth as untreated, 0 = no growth, -100 = all killed)
Holding throughout (conditions): 10 µM unless noted

The panel holds about 83,000 compounds, 20% with a hit somewhere; the sample as a whole holds those more often.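 In brief: 96-well plates, 48 h treatment, single concentration, percent growth endpoint.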 Unmarked numbers belong to inactive results. The source made the active and inactive calls. The calls were made as follows: active = growth percent below 10; inactive = the rest.

Take `O=Cc1cn(Cc2ccccc2)c2ccccc12`: the growth in the assay with HCT-15 colon is 106%; with HT29 colon it was 92%; with SNB-75 CNS it was 67.8%; in the assay with SNB-19 CNS, 93.8%; with U251 CNS, 68.5%; in the assay on PC-3 prostate, 95%. Moreover, the growth with SK-MEL-5 melanoma is 85.5%; with UACC-62 melanoma, 32.6%; with LOX IMVI melanoma, 79.4%; with SK-MEL-28 melanoma, 216%; in the assay on SK-MEL-2 melanoma, 27.1%; in the assay on EKVX NSCLC, 120%. Further, the growth is 98.1% in the assay with SN12C renal; 55.6% in the assay on UO-31 renal; 25.1% in the assay on TK-10 renal; 91.3% in the assay with ACHN renal; 21.9% in the assay on CAKI-1 renal; -92.7% (active) in the assay with A498 renal. Also, the growth was 105% with HL-60(TB) leukemia and 104% in the assay on CCRF-CEM leukemia.
As for `c1ccc(CCN2CCCCC2)nc1`, the growth in the assay on HCT-15 colon was 74.1%; in the assay on HT29 colon it was 95.8%; in the assay on SNB-75 CNS, 78.8%; in the assay on SNB-19 CNS it was 109%; with U251 CNS, 107%; in the assay on PC-3 prostate, 84.8%. Moreover, the growth in the assay with SK-MEL-5 melanoma is 115%; in the assay with UACC-62 melanoma it was 97.9%; in the assay on LOX IMVI melanoma, 107%; in the assay on SK-MEL-28 melanoma, 104%; in the assay with SK-MEL-2 melanoma, 111%; in the assay on EKVX NSCLC, 102%. Besides, the growth is 93.5% in the assay on SN12C renal; 96.4% in the assay on UO-31 renal; 103% in the assay on TK-10 renal; 91.6% in the assay with ACHN renal; 89.4% in the assay with CAKI-1 renal; 107% in the assay with A498 renal. Moreover, the growth with HL-60(TB) leukemia is 78.4%; with CCRF-CEM leukemia, 83.6%.
As to `C#COc1cccc(Nc2ncnc3cc(NC(=O)CF)ccc23)c1`, the growth is 28.6% [6.25 µM] in the assay with HCT-15 colon; 4.41% [6.25 µM] (active) in the assay with HT29 colon; 48.2% [6.25 µM] in the assay with SNB-75 CNS; 33.7% [6.25 µM] in the assay on SNB-19 CNS; 23.1% [6.25 µM] in the assay on U251 CNS; 36% [6.25 µM] in the assay on PC-3 prostate. Also, the growth was 36.2% [6.25 µM] with SK-MEL-5 melanoma; 26.4% [6.25 µM] in the assay on UACC-62 melanoma; 36.8% [6.25 µM] in the assay on LOX IMVI melanoma; 60.4% [6.25 µM] in the assay on SK-MEL-28 melanoma; 21.6% [6.25 µM] in the assay on SK-MEL-2 melanoma; 67.8% [6.25 µM] in the assay with EKVX NSCLC. Further, the growth was 54.7% [6.25 µM] in the assay with SN12C renal; 60.9% [6.25 µM] with UO-31 renal; 60.7% [6.25 µM] in the assay on TK-10 renal; 48.3% [6.25 µM] in the assay with ACHN renal; 45.5% [6.25 µM] in the assay on CAKI-1 renal; 75.3% [6.25 µM] with A498 renal. The growth in the assay with HL-60(TB) leukemia is 54.5% [6.25 µM]; with CCRF-CEM leukemia, -7.49% [6.25 µM] (active).
Consider `Cc1cc2c(cc1-c1ccnc(/C=C/C(=O)O)c1)C(C)(C)CCC2(C)C`, for which the growth in the assay on HCT-15 colon is 86.1%; with HT29 colon, 97.9%; in the assay with SNB-75 CNS, 80.3%; in the assay with SNB-19 CNS, 90.7%; in the assay on U251 CNS, 84.1%; in the assay with PC-3 prostate, 86.8%. The growth with SK-MEL-5 melanoma is 67.9%; with UACC-62 melanoma, 72.2%; with LOX IMVI melanoma, 46.9%; in the assay on SK-MEL-28 melanoma it was 92.9%; in the assay on SK-MEL-2 melanoma, 93.9%; with EKVX NSCLC, 86.1%. Moreover, the growth with SN12C renal was 88%; in the assay with UO-31 renal, 62.1%; in the assay with TK-10 renal it was 115%; with ACHN renal, 81.6%; in the assay on CAKI-1 renal, 91.8%; with A498 renal it was 73.7%. The growth with HL-60(TB) leukemia was 59.2%; in the assay with CCRF-CEM leukemia it was 95.7%.
Regarding `C=C[Se]CC(=O)/C=C/c1ccccc1`, the growth in the assay with HCT-15 colon was 96.3%; in the assay on HT29 colon it was 80.7%; in the assay on SNB-75 CNS, 49.4%; with SNB-19 CNS it was 31.3%; in the assay with U251 CNS it was 26.4%; in the assay with PC-3 prostate it was 29.1%. The growth is 92.2% in the assay with SK-MEL-5 melanoma; 92.4% in the assay on UACC-62 melanoma; 93.9% with LOX IMVI melanoma; 96.1% with SK-MEL-28 melanoma; 99.9% in the assay with SK-MEL-2 melanoma; 70.4% with EKVX NSCLC. Moreover, the growth with SN12C renal was 73.6%; in the assay with UO-31 renal, 39.4%; in the assay with TK-10 renal it was 103%; in the assay on ACHN renal, 95.5%; with CAKI-1 renal it was 106%; in the assay with A498 renal, 65.3%. Further, the growth was 42.2% in the assay with HL-60(TB) leukemia and 47.4% in the assay with CCRF-CEM leukemia.
For the compound `Cc1ccc(NC2=N[C@]34CC(=O)CC[C@]3(C)[C@H]3CC[C@]5(C)C(=O)CC[C@H]5[C@@H]3C[C@@H]4S2)c(C)c1`, the growth was 0.807% (active) in the assay on HCT-15 colon; 3.81% (active) with HT29 colon; 35.1% in the assay on SNB-75 CNS; 44% with SNB-19 CNS; 18.4% with U251 CNS; 15.8% with PC-3 prostate. The growth in the assay on SK-MEL-5 melanoma is 51.4%; in the assay on UACC-62 melanoma, 39%; in the assay with LOX IMVI melanoma it was -16.6% (active); in the assay with SK-MEL-28 melanoma, 50.8%; in the assay with SK-MEL-2 melanoma it was 72.6%; with EKVX NSCLC, 51.9%. Also, the growth in the assay with SN12C renal was 26.2%; with UO-31 renal, 34.3%; with TK-10 renal, 63.3%; with ACHN renal it was 32.3%; in the assay with CAKI-1 renal it was 49.8%; in the assay with A498 renal, 66.7%. Further, the growth in the assay with HL-60(TB) leukemia is 9.29% (active); with CCRF-CEM leukemia, 7.99% (active).
